Reference: ChEMBL document CHEMBL3988442, “University of Dundee, Small-Polar-MMV Screening Library” (2021)

The molecules below were run against T1, Aspartate--tRNA(Asp/Asn) ligase (Mycobacterium tuberculosis (strain ATCC 25618 / H37Rv)) (UniProt P9WFW3) (assay: Assay for Asp RNA synthetase-1 from Mycobacterium tuberculosis). Details: 30 µM.
T1 sequence (whole entry): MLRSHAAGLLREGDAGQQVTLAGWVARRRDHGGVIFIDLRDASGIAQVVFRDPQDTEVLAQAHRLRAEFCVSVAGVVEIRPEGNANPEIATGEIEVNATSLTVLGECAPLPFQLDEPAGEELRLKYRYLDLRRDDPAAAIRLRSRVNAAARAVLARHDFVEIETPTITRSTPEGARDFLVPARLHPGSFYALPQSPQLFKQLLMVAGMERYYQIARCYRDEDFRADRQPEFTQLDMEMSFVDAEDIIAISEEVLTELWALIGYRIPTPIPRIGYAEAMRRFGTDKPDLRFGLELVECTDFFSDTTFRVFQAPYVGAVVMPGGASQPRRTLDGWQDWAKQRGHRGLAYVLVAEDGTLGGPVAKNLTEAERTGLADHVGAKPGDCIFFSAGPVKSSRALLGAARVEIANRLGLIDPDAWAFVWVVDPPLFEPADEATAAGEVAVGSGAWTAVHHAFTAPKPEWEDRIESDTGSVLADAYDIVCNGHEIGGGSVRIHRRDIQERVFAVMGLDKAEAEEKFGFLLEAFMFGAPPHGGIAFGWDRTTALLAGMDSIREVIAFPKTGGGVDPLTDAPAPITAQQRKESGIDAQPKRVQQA
Assay type: functional
Set-up: scale not given: direction of the effect not stated beside the values

| Compound | Percent Effect |
| --- | --- |
| CC1CN(C)c2ccccc2CN1C(=O)c1ccncc1 (stereo not given) | 6.3% |
| COc1ccc(CNC(=O)NCC2CCOC2)c(C(F)(F)F)c1 (stereo not given) | -4.04% |
| CCCn1nc(C2CCNCC2)n(Cc2ccccc2)c1=O | -5.32% |
| O=C(CN1CCCC(O)C1)NC(=O)NCc1cccs1 (stereo not given) | -0.0898% |
| CCn1cnnc1C1CCN(C(=O)COCCc2ccccc2)CC1 | -3.95% |
| CCSCCC(=O)NS(=O)(=O)c1ccc2c(c1)OCCO2 | -0.722% |
| COCCCn1ccnc1-c1cnc(OC)nc1 | 2% |
| O=C(CNCCn1cccn1)NCC1(c2ccccc2)CC1 | 1.09% |
| CCN1CCN(C(=O)CCc2c(C)noc2Cl)CC1 | 0.983% |
| Cc1noc(Cl)c1CCC(=O)N1CCc2sccc2C1 | -1.63% |
| COC(=O)C1CCN(C(=O)CN2CCN(c3cccc(C)c3)CC2)CC1 | -0.137% |
| CCOc1cc(C)nc(N2CCN(Cc3nccn3C)CC2)n1 | -4.49% |
| CO[C@@H]1CC[C@H]2[C@H]1OCCN2C(=O)C1=CCCC1 | 3.45% |
| Cc1nc(CN2CCOC(CNc3cccnn3)C2)oc1C (stereo not given) | -4% |
| O=C(CCNc1ncccn1)NCCOc1ccc2c(c1)CCC2 | 1.63% |
| CC(C)(C)c1ccn(C2(C(=O)O)CCN(c3nccc(N)n3)CC2)n1 | 3.12% |
| O=C(Cn1nc(-c2ccc(F)cc2)oc1=O)Nc1ccccc1 | -1.5% |
| CN(Cc1ccc(Cl)s1)C(=O)NCc1nnc2n1CCC2 | 0% |
| Cc1c(C2CCCN(C(=O)C3CC3)C2)n2c(nc1=O)CCC2 (stereo not given) | -0.253% |
| O=C1CC(NCc2ccncc2)CN1Cc1cccc(F)c1 (stereo not given) | 2.73% |

| Compound | Percent Effect |
| --- | --- |
| COC(=O)N1CCCC(C(=O)NCc2cc3cccc(OC)c3o2)C1 (stereo not given) | -0.457% |
| Cc1ccc(CNCCOc2ccc(S(C)(=O)=O)cc2)cc1 | 1.28% |
| CN(C)CCN1CCC2(CC1)CN(c1cccnc1)C(=O)CO2 | 4.6% |
| Cc1csc(Nc2nccnc2C2CCCN2C(=O)C(C)C)n1 (stereo not given) | 7.04% |
| CC(=O)N1CCCCC1c1cc(CO)[nH]n1 (stereo not given) | -3.86% |
| N#Cc1ccccc1N1CCCN(C(=O)CCc2nccs2)CC1 | -8.37% |
| CN(Cc1cccc(O)c1)CC1CCCN(CCc2ccc(Cl)cc2)C1 (stereo not given) | 4.47% |
| Cc1nccc(C(=O)N2CCCN(Cc3cnn(C(C)C)c3)CC2)n1 | -2.77% |
| Cc1ncc2c(n1)CN(Cc1nc3ccccc3o1)CC2 | -5.8% |
| Cc1nc(-c2ccsc2)ccc1C(=O)NCCN1CCOCC1 | -2.94% |
| CCn1ccnc1CN1CCN(CC(O)c2ccccc2)CC1 (stereo not given) | -5.63% |
| CNS(=O)(=O)CCCN1CCCC1c1cc(C)on1 (stereo not given) | 1.49% |
| Cc1cc(C(F)(F)F)c2c(C3CCN(S(=O)(=O)N(C)C)CC3)noc2n1 | 7.31% |
| COc1cccc(-c2noc(C3CCN(Cc4cn(C)nc4C)C3)n2)c1 (stereo not given) | -1.93% |
| CCc1cnc(CNc2ccc(C(=O)N3CCCC(C)C3)cc2C)o1 (stereo not given) | -5.74% |
| COC(=O)C1CCN(C(=O)c2ccc(N(C)S(C)(=O)=O)c(C)c2)CC1 | -4.11% |
| O=C(Cc1ccccn1)N1CCN(CC2CC2)c2ncccc2C1 | 5.6% |
| CC1c2ncc(COc3cccnc3)n2CCN1C(=O)Cc1ccco1 (stereo not given) | -1.45% |
| CC(C)OCCOCc1cccc(NC(=O)NCCn2ccnc2)c1 | 2.56% |
| CN(c1ccncn1)C1CC2(CCN(C(=O)c3ccsc3)C2)C1 (stereo not given) | -8.13% |

What follows are molecules tested against Shiga toxin 2 (Escherichia coli O157:H7) (UniProt P09385+P09386) (assay: E. coli 0.157:H7 Shiga Toxin SOP - stx2 screening assay). Details: 30 µM.
Assay type: functional
Set-up: scale not given: direction of the effect not stated beside the values

| Compound | Percent Effect |
| --- | --- |
| CC1CN(C)c2ccccc2CN1C(=O)c1ccncc1 (stereo not given) | -12.6% |
| COc1ccc(CNC(=O)NCC2CCOC2)c(C(F)(F)F)c1 (stereo not given) | -3.72% |
| CCCn1nc(C2CCNCC2)n(Cc2ccccc2)c1=O | -6.93% |
| O=C(CN1CCCC(O)C1)NC(=O)NCc1cccs1 (stereo not given) | -13.2% |
| CCn1cnnc1C1CCN(C(=O)COCCc2ccccc2)CC1 | -20.2% |
| CCSCCC(=O)NS(=O)(=O)c1ccc2c(c1)OCCO2 | -25.1% |
| COCCCn1ccnc1-c1cnc(OC)nc1 | -0.356% |
| O=C(CNCCn1cccn1)NCC1(c2ccccc2)CC1 | 13.4% |
| CCN1CCN(C(=O)CCc2c(C)noc2Cl)CC1 | 28.8% |
| Cc1noc(Cl)c1CCC(=O)N1CCc2sccc2C1 | 18.9% |
| COC(=O)C1CCN(C(=O)CN2CCN(c3cccc(C)c3)CC2)CC1 | -48.5% |
| CCOc1cc(C)nc(N2CCN(Cc3nccn3C)CC2)n1 | 5.04% |
| CO[C@@H]1CC[C@H]2[C@H]1OCCN2C(=O)C1=CCCC1 | -25.5% |
| Cc1nc(CN2CCOC(CNc3cccnn3)C2)oc1C (stereo not given) | 0.662% |
| O=C(CCNc1ncccn1)NCCOc1ccc2c(c1)CCC2 | 35.6% |
| CC(C)(C)c1ccn(C2(C(=O)O)CCN(c3nccc(N)n3)CC2)n1 | -19.9% |
| O=C(Cn1nc(-c2ccc(F)cc2)oc1=O)Nc1ccccc1 | -19.2% |
| CN(Cc1ccc(Cl)s1)C(=O)NCc1nnc2n1CCC2 | 27.4% |
| Cc1c(C2CCCN(C(=O)C3CC3)C2)n2c(nc1=O)CCC2 (stereo not given) | 10.2% |
| O=C1CC(NCc2ccncc2)CN1Cc1cccc(F)c1 (stereo not given) | -1.08% |

| Compound | Percent Effect |
| --- | --- |
| COC(=O)N1CCCC(C(=O)NCc2cc3cccc(OC)c3o2)C1 (stereo not given) | 14.7% |
| Cc1ccc(CNCCOc2ccc(S(C)(=O)=O)cc2)cc1 | -76.7% |
| CN(C)CCN1CCC2(CC1)CN(c1cccnc1)C(=O)CO2 | -5.11% |
| Cc1csc(Nc2nccnc2C2CCCN2C(=O)C(C)C)n1 (stereo not given) | 13.1% |
| CC(=O)N1CCCCC1c1cc(CO)[nH]n1 (stereo not given) | 7.89% |
| N#Cc1ccccc1N1CCCN(C(=O)CCc2nccs2)CC1 | 9.06% |
| CN(Cc1cccc(O)c1)CC1CCCN(CCc2ccc(Cl)cc2)C1 (stereo not given) | -33.8% |
| Cc1nccc(C(=O)N2CCCN(Cc3cnn(C(C)C)c3)CC2)n1 | -13.2% |
| Cc1ncc2c(n1)CN(Cc1nc3ccccc3o1)CC2 | -2.56% |
| Cc1nc(-c2ccsc2)ccc1C(=O)NCCN1CCOCC1 | -4.33% |
| CCn1ccnc1CN1CCN(CC(O)c2ccccc2)CC1 (stereo not given) | -31% |
| CNS(=O)(=O)CCCN1CCCC1c1cc(C)on1 (stereo not given) | 5.74% |
| Cc1cc(C(F)(F)F)c2c(C3CCN(S(=O)(=O)N(C)C)CC3)noc2n1 | 0.93% |
| COc1cccc(-c2noc(C3CCN(Cc4cn(C)nc4C)C3)n2)c1 (stereo not given) | -38.8% |
| CCc1cnc(CNc2ccc(C(=O)N3CCCC(C)C3)cc2C)o1 (stereo not given) | 21.6% |
| COC(=O)C1CCN(C(=O)c2ccc(N(C)S(C)(=O)=O)c(C)c2)CC1 | -5.54% |
| O=C(Cc1ccccn1)N1CCN(CC2CC2)c2ncccc2C1 | -12.7% |
| CC1c2ncc(COc3cccnc3)n2CCN1C(=O)Cc1ccco1 (stereo not given) | -2.51% |
| CC(C)OCCOCc1cccc(NC(=O)NCCn2ccnc2)c1 | -31.1% |
| CN(c1ccncn1)C1CC2(CCN(C(=O)c3ccsc3)C2)C1 (stereo not given) | -32.2% |
